Inconclusive results are not listed. Some compounds were tested as several samples or in several runs, with calls that do not always agree. Activity calls are given as the source filed them. Rule for the calls, unless noted: active = hit-call score of the fitted dose curve at least 0.9, where 1 is the maximum; inactive = score below 0.9.
Tests used:
[1] = ATG_Sox_CIS: Attagene CIS-FACTORIAL HepG2 Assay for human SRY-box transcription factor (SOX) (AID 2282960); details: HepG2 Attagene cis-factorial SOX reporter, mRNA; actives raise or lower the signal
Procedure, shortened: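 HepG2, cis reporter units, 24 h exposure. Reporter mRNA: RT-PCR → FAM labelling → HpaI → CE fluorescence. Bidirectional fit vs DMSO.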

[2] = biological target: Transcription factor Sp1 (Homo sapiens) (UniProt P08047); test: ATG_Sp1_CIS: Attagene CIS-FACTORIAL HepG2 Assay for human Specificity Protein 1 (Sp1) (AID 2282961); details: HepG2 Sp1 cis-reporter transcription, actives raise or lower the signal
Procedure, shortened: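 Liver-derived HepG2 cells, cis-element reporter library, 24 h treatment; RNA isolated, cDNA amplified with reporter-specific primers, FAM-labeled fragments sized on capillary analyzer. DMSO baseline, bidirectional curve fit.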

[3] = ATG_SREBP_CIS: Attagene CIS-FACTORIAL HepG2 Assay for human Sterol Regulatory Element Binding (SREBP) (AID 2282962); details: HepG2 Attagene cis-factorial SREBP reporter, mRNA; actives raise or lower the signal
Procedure, shortened: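 mRNA induction of transfected cis-promoter reporters in HepG2 cells, 24 h post-dose. Detection: RT-PCR with 6-FAM-labelled products, HpaI digest, capillary electrophoresis. DMSO served as negative control and baseline.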

[4] = biological target: Signal transducer and activator of transcription 3 (Homo sapiens) (UniProt P40763); test: ATG_STAT3_CIS: Attagene CIS-FACTORIAL HepG2 Assay for human Signal Transducer and Activator of Transcription 3 (STAT3) (AID 2282963); details: HepG2, Attagene cis-factorial STAT3 reporter transcription; actives raise or lower the signal
Procedure, shortened: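 HepG2 cells transiently transfected with multiple cis-element-driven reporter units report endogenous transcription factor activity. After 24 h compound exposure, reporter mRNA is measured by RT-PCR, 6-FAM labelling, HpaI digestion and capillary electrophoresis. Fitted bidirectionally versus DMSO.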

[5] = ATG_TA_CIS: Attagene CIS-FACTORIAL HepG2 Assay for human TA Basal Promoter (AID 2282964); details: HepG2 Attagene CIS-factorial TA basal promoter reporter; actives raise or lower the signal
Procedure, shortened: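 Fluorescence from labelled RT-PCR reporter fragments, separated by capillary electrophoresis, gives the signal. Cells: HepG2 transiently carrying multiple reporter units, 24 h chemical dosing. Gain or loss relative to DMSO.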

[6] = ATG_TCF_b_cat_CIS: Attagene CIS-FACTORIAL HepG2 Assay for human T-Cell-Factor with beta-catenin (TCF/b-cat) (AID 2282965); details: HepG2 TCF/beta-catenin cis-reporter transcription, actives raise or lower the signal
Procedure, shortened: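 HepG2, transient MRTU transfection, cis-element-driven reporters (endogenous TFs). 24 h compound exposure. Readout: reporter mRNA by RT-PCR + 6-FAM primer extension, HpaI digest, capillary electrophoresis. Gain/loss fit vs DMSO baseline.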

[7] = ATG_TAL_CIS: Attagene CIS-FACTORIAL HepG2 Assay for human TAL Basal Promoter (AID 2282966); details: HepG2 Attagene cis-factorial TAL promoter reporter; actives raise or lower the signal;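 note: background control endpoint measuring basal TAL promoter reporter mRNA not a specific factor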
Procedure, shortened: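 Steps: transfect HepG2 with multiple reporter transcription units; dose 24 h; isolate RNA, reverse-transcribe, PCR-amplify, label with 6-FAM, digest with HpaI; resolve by capillary electrophoresis. Bidirectional fitting against DMSO baseline.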

[8] = ATG_TGFb_CIS: Attagene CIS-FACTORIAL HepG2 Assay for human Transforming Growth Factor (TGF) (AID 2282967); details: HepG2 Attagene CIS TGFb reporter, mRNA transcription; actives raise or lower the signal
Procedure, shortened: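 Bidirectional fitting relative to DMSO gave the endpoint. Underlying data: reporter mRNA from HepG2 cells carrying transiently transfected cis-regulated reporter constructs, harvested 24 h after dosing and analyzed by RT-PCR and capillary electrophoresis.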

[9] = ATG_VDRE_CIS: Attagene CIS-FACTORIAL HepG2 Assay for human Vitamin D Receptor Element (VDRE) (AID 2282968); details: HepG2 VDRE cis-reporter transcription, actives raise or lower the signal
Procedure, shortened: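 Transiently transfected HepG2 cells carrying cis-regulated reporter transcription units were exposed for 24 h. Reporter mRNA was measured by RT-PCR with fluorescent labelling and capillary electrophoresis, and fitted in both directions against DMSO.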

[10] = biological target: Nuclear receptor subfamily 1 group I member 3 (Homo sapiens) (UniProt Q14994); test: ATG_CAR_TRANS: Attagene TRANS-FACTORIAL HepG2 Assay for human Constitutive Androstane Receptor (CAR) (AID 2282969; active = hit-call score of the fitted dose curve at least 0.9, where 1 is the maximum;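 note: activators raise reporter mRNA above DMSO so AC50 marks induction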); details: HepG2 Attagene TRANS-FACTORIAL CAR reporter
Procedure, shortened: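 HepG2 cells transiently transfected with GAL4-UAS reporter units; TRANS format reads activity of exogenous chimeric NR-Gal4 protein. After 24 h dosing, reporter mRNA quantified by RT-PCR, 6-FAM labelling and capillary electrophoresis; gain of signal fitted against DMSO.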

[11] = biological target: X-box-binding protein 1 (Homo sapiens) (UniProt P17861); test: ATG_Xbp1_CIS: Attagene CIS-FACTORIAL HepG2 Assay for human X-box Binding Protein 1 (XBP1) (AID 2282972); details: HepG2 XBP1 cis-element reporter, Attagene multiplex; actives raise or lower the signal
Procedure, shortened: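 Fluorescence-labelled cDNA fragments from reporter transcripts, separated by capillary electrophoresis, give the signal. Source: HepG2 cells transfected with promoter-driven reporter units, harvested 24 h post-dose. DMSO served as reference for bidirectional curve fitting.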

[12] = ATG_GAL4_TRANS: Attagene TRANS-FACTORIAL HepG2 Assay for GAL4 (Internal Marker) (AID 2282976; active = hit-call score of the fitted dose curve at least 0.9, where 1 is the maximum); details: HepG2 Attagene TRANS GAL4 internal marker reporter
Procedure, shortened: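 Liver HepG2 line bearing multiplexed GAL4-UAS reporter constructs; 24 h chemical treatment. Transcripts were quantified as fluorescent fragments on capillary electrophoresis after RT-PCR and HpaI cut, with activity fitted upward from DMSO.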

[13] = biological target: Bile acid receptor (Homo sapiens) (UniProt Q96RI1); test: ATG_FXR_TRANS: Attagene TRANS-FACTORIAL HepG2 Assay for Farnesoid X Receptor (FXR) (AID 2282979; active = hit-call score of the fitted dose curve at least 0.9, where 1 is the maximum;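 note: hits raise reporter mRNA above DMSO so AC50 marks FXR activation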); details: HepG2 Attagene TRANS FXR-GAL4 reporter transcription
Procedure, shortened: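 After 24 h chemical treatment of transfected HepG2 cells, GAL4-UAS reporter transcripts driven by an exogenous FXR-GAL4 fusion were measured by RT-PCR and capillary electrophoresis. Increases over DMSO were fitted.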

[14] = biological target: Steroid hormone receptor ERR1 (Homo sapiens) (UniProt P11474); test: ATG_ERRa_TRANS: Attagene TRANS-FACTORIAL HepG2 Assay for human Estrogen-Related Receptor alpha (ERRa) (AID 2282971; active = hit-call score of the fitted dose curve at least 0.9, where 1 is the maximum); details: HepG2 Attagene TRANS reporter, ERRa transactivation
Procedure, shortened: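 Signal gain relative to DMSO for an ERRa-Gal4 chimeric receptor, read as reporter mRNA by RT-PCR/capillary electrophoresis. Human HepG2 liver cells, transient multiplex reporter transfection, 24 h chemical exposure.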

[15] = biological target: Estrogen receptor (Homo sapiens) (UniProt P03372); test: ATG_ERa_TRANS: Attagene TRANS-FACTORIAL HepG2 Assay for human Estrogen Receptor alpha (ERa) (AID 2282970; active = hit-call score of the fitted dose curve at least 0.9, where 1 is the maximum); details: HepG2 Attagene TRANS ERa GAL4 reporter, mRNA
Procedure, shortened: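 Multiplexed cell-based reporter format in HepG2: chimeric ERa-Gal4 protein drives GAL4-UAS reporter transcription. Fluorescent reporter mRNA quantified by capillary electrophoresis 24 hours after dosing; endpoint fitted as signal gain against DMSO.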

[16] = biological target: Glucocorticoid receptor (Homo sapiens) (UniProt P04150); test: ATG_GR_TRANS: Attagene TRANS-FACTORIAL HepG2 Assay for human Glucocorticoid Receptor (GR) (AID 2282978; active = hit-call score of the fitted dose curve at least 0.9, where 1 is the maximum;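 note: activators score as hits since higher reporter transcript over DMSO is fitted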); details: HepG2 Attagene TRANS GR reporter, mRNA transcription
Procedure, shortened: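 After 24 h incubation with test chemical, transfected HepG2 cells were lysed for RNA; reporter cDNA was amplified, FAM-labelled, HpaI-digested and sized on a capillary analyser. Signal gain relative to DMSO was scored.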

[17] = biological target: Oxysterols receptor LXR-alpha (Homo sapiens) (UniProt Q13133); test: ATG_LXRa_TRANS: Attagene TRANS-FACTORIAL HepG2 Assay for human Liver X Receptor alpha (LXRa) (AID 2282980; active = hit-call score of the fitted dose curve at least 0.9, where 1 is the maximum); details: HepG2 Attagene TRANS reporter, LXRa transactivation
Procedure, shortened: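 In this multiplexed TRANS system, compounds act on HepG2 cells carrying GAL4-UAS reporter units and a receptor-GAL4 fusion for 24 h. Induced reporter RNA is amplified, fluorescently labelled and sized by capillary electrophoresis, with DMSO as baseline.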

[18] = ATG_M_19_TRANS: Attagene TRANS-FACTORIAL HepG2 Assay for M19 Transcription Factor (Internal Marker) (AID 2282974; active = hit-call score of the fitted dose curve at least 0.9, where 1 is the maximum); details: HepG2 Attagene TRANS-FACTORIAL M19 internal marker reporter
Procedure, shortened: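 Transfected HepG2 (GAL4-UAS MRTUs), 24 h compound, TriZol RNA, DNase-treated RT, reporter PCR, FAM label, HpaI digest, CE fluorescence; gain vs DMSO.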

[19] = biological target: Estrogen-related receptor gamma (Homo sapiens) (UniProt P62508); test: ATG_ERRg_TRANS: Attagene TRANS-FACTORIAL HepG2 Assay for human Estrogen-Related Receptor gamma (ERRg) (AID 2282977; active = hit-call score of the fitted dose curve at least 0.9, where 1 is the maximum;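 note: hits increase reporter signal over DMSO so potencies reflect activators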); details: HepG2 Attagene TRANS reporter, ERRg transactivation
Procedure, shortened: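 HepG2 cells transiently transfected with multiplexed GAL4-UAS reporter units driven by chimeric NR-Gal4 proteins; 24 h exposure. Reporter mRNA quantified by RT-PCR, fluorescent labelling, HpaI digestion and capillary electrophoresis; gain of signal vs DMSO.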

Measured: AC50

Glucocorticoid receptor (Homo sapiens), sequence (P04150 whole entry, looked up): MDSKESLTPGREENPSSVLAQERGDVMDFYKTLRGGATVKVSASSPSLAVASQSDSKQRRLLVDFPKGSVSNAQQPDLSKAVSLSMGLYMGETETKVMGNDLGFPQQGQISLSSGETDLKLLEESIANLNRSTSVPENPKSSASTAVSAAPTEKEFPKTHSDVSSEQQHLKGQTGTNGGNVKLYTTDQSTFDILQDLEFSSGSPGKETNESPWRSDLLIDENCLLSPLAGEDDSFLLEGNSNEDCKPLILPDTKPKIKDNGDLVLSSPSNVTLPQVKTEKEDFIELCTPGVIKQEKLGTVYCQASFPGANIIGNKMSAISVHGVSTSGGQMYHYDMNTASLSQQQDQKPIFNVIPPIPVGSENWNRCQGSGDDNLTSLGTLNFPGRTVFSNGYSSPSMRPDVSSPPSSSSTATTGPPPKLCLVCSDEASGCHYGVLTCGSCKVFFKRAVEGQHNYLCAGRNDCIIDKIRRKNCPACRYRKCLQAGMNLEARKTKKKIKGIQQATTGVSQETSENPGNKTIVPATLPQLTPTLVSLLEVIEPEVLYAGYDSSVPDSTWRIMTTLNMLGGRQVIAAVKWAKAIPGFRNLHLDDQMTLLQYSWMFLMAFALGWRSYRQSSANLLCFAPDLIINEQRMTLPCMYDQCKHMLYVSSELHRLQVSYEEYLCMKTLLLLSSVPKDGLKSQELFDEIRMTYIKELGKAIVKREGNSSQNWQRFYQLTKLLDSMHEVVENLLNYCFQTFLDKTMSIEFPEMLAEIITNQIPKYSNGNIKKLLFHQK
Oxysterols receptor LXR-alpha (Homo sapiens), sequence (Q13133 whole entry, looked up, the tested form may be a part): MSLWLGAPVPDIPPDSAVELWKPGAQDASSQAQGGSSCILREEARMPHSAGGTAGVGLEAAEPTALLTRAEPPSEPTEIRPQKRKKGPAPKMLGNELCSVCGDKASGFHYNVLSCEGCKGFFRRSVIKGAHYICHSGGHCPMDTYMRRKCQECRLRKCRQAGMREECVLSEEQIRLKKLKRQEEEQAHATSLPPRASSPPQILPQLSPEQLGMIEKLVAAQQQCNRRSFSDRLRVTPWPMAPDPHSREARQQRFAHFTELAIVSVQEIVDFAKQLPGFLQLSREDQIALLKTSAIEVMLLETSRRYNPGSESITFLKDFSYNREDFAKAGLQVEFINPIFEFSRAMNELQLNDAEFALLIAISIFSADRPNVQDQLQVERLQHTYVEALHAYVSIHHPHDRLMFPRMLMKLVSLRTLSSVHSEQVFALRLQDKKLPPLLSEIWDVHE
Estrogen receptor (Homo sapiens), sequence (P03372 whole entry, looked up, the tested form may be a part): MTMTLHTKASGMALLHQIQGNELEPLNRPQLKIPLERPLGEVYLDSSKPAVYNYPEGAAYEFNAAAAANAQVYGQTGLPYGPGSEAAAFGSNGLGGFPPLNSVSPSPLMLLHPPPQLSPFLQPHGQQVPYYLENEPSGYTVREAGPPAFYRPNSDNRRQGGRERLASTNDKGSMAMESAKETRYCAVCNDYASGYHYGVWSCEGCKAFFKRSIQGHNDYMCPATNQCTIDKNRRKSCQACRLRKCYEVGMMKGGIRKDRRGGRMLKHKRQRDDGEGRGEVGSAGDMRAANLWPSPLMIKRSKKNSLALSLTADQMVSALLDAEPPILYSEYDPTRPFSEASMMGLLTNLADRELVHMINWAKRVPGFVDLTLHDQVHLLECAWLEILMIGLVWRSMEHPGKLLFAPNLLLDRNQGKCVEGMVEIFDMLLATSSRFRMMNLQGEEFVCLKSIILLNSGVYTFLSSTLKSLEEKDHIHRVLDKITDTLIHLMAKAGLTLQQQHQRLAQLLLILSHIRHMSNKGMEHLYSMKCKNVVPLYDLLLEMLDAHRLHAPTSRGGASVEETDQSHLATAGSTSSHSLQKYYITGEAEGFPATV
Bile acid receptor (Homo sapiens), sequence (Q96RI1 whole entry, looked up, the tested form may be a part): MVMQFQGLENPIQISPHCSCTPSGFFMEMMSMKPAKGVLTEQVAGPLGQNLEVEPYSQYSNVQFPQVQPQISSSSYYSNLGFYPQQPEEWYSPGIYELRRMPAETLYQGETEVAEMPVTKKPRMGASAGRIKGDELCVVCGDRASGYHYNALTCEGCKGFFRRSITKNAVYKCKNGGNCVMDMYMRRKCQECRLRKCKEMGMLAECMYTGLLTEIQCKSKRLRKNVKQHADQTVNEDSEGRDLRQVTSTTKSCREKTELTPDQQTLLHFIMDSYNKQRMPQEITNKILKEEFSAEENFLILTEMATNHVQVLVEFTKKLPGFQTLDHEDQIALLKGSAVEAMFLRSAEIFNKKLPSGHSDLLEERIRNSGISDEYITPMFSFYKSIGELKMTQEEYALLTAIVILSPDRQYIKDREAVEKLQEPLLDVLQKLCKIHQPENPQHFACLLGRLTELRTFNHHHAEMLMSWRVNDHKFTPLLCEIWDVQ
Signal transducer and activator of transcription 3 (Homo sapiens), sequence (P40763 whole entry, looked up): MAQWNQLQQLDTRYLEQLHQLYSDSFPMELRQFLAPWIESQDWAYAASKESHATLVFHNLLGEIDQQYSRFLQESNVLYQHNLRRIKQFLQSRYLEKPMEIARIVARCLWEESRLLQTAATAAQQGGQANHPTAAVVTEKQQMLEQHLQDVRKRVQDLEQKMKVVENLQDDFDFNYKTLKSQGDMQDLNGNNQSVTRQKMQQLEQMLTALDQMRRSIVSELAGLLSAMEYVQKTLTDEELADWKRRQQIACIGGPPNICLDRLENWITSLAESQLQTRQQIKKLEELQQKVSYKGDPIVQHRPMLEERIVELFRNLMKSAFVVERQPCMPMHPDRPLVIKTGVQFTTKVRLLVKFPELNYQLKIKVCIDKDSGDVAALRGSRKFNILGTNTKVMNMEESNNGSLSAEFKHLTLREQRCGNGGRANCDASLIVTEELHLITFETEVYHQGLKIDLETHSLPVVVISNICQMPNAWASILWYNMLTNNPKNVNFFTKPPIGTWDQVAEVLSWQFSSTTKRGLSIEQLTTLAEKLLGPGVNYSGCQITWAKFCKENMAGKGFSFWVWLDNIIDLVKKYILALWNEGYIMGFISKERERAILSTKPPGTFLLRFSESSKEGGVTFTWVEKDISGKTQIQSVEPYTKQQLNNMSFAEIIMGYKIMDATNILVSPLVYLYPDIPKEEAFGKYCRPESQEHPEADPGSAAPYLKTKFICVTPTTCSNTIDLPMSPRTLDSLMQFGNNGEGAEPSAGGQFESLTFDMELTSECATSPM
Estrogen-related receptor gamma (Homo sapiens), sequence (P62508 whole entry, looked up, the tested form may be a part): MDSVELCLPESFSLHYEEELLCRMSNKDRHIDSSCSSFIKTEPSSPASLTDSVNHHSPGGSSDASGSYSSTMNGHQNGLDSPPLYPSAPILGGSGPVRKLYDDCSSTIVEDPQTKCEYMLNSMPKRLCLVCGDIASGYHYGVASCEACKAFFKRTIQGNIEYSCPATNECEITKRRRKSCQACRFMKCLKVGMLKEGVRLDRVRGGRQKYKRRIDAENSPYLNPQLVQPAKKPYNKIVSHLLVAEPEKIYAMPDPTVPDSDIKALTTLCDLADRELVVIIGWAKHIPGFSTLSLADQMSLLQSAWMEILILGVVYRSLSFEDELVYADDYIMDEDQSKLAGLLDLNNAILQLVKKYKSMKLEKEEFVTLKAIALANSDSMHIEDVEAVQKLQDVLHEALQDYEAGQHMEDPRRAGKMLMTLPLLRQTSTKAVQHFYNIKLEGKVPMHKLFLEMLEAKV
Nuclear receptor subfamily 1 group I member 3 (Homo sapiens), sequence (Q14994 whole entry, looked up, the tested form may be a part): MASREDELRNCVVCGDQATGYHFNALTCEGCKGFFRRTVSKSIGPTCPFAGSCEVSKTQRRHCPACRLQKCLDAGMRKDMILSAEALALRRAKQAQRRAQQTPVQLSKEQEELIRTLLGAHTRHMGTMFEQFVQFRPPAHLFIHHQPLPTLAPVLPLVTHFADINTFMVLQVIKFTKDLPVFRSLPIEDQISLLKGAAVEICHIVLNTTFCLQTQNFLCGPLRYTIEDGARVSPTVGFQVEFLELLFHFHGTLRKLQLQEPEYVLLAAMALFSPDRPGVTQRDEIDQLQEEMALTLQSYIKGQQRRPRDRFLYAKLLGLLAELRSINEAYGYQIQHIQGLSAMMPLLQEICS
X-box-binding protein 1 (Homo sapiens), sequence (P17861 whole entry, looked up, the tested form may be a part): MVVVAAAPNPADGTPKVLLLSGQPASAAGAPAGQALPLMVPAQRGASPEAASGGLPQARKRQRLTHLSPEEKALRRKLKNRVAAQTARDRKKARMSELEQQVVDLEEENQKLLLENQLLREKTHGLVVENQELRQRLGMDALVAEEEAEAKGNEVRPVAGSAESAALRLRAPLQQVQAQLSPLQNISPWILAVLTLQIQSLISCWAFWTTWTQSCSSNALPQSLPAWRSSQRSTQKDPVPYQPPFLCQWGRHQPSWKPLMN
Transcription factor Sp1 (Homo sapiens), sequence (P08047 whole entry, looked up, the tested form may be a part): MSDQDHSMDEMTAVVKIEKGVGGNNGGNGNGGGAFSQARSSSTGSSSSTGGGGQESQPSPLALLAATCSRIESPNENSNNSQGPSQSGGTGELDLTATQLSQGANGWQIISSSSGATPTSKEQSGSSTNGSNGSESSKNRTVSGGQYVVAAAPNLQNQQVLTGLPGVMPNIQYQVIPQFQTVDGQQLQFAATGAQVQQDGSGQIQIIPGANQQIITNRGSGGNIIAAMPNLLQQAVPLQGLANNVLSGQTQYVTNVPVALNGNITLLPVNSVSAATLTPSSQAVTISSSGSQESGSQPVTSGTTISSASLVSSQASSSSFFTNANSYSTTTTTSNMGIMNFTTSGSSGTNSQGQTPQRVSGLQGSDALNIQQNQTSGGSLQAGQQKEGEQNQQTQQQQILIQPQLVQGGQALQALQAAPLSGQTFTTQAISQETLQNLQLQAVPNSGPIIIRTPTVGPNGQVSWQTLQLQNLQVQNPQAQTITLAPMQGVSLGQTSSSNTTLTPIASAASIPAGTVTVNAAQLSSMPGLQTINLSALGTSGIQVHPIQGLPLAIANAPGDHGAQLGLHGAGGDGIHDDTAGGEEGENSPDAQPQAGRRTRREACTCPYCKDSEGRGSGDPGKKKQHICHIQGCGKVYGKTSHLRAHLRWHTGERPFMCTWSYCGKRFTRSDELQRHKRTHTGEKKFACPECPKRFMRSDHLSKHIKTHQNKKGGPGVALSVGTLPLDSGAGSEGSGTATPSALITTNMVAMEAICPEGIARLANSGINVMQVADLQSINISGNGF

CC1(C)[C@H](C(=O)O[C@H](C#N)c2cccc(Oc3ccccc3)c2)[C@@H]1/C=C(\Cl)C(F)(F)F
active: [9] 0.502 µM
inactive: [1] | [2] | [3] | [4] | [5] | [6] | [7] | [8] | [9] | [10] | [11] | [12] | [13]

O=C(O)C1(c2ccc3c(c2)OC[C@H](Cc2ccc(-c4ccccc4)cc2)[C@H]3O)CCCC1
active: [3] 5.92 µM
not listed: [11] | [15] | [16] | [17] | [18] | [19]
inactive: all other assays above

CCOCn1c(-c2ccc(Cl)cc2)c(C#N)c(Br)c1C(F)(F)F
active: [1] 30.4 µM | [2] 30.6 µM | [3] 49 µM | [4] 142 µM | [6] 7.11 µM | [8] 25.6 µM | [9] 1.79 µM | [11] 2.71 µM
inactive: [5] | [7] | [10] | [15] | [16] | [13] | [17]

O=C(O)c1cc(I)cc(I)c1I
not listed: [10] | [13] | [14] | [19]
inactive: all other assays above

CCCCN(CCCC)C(=S)[S-].CCCCN(CCCC)C(=S)[S-].[Ni+2]
not listed: [10] | [13] | [14] | [16] | [19]
inactive: all other assays above

Oc1c(Cl)cc(Cl)cc1Cl
inactive: [1] | [2] | [3] | [4] | [5] | [6] | [7] | [8] | [10] | [11]

ClCc1ccccc1CCl
active: [1] 22.6 µM | [2] 33.4 µM | [4] 33.4 µM | [6] 22.4 µM | [7] 16.5 µM | [11] 12.6 µM
inactive: [3] | [5] | [8] | [10] | [15] | [17]

ClCCN1CCOCC1
not listed: [10] | [12] | [13] | [14] | [16] | [18] | [19]
inactive: all other assays above

Nc1nc(N)nc(Cl)n1
not listed: [9] | [13] | [14] | [16] | [17] | [19]
inactive: all other assays above

Oc1c(Br)cc(Br)cc1Br
inactive: [1] | [3] | [4] | [6] | [7] | [10] | [18] | [17]
active: [2] 25.9 µM | [5] 65.7 µM | [8] 156 µM | [15] 5.59 µM | [11] 42 µM

O=[N+]([O-])c1cccc2ccccc12
active: [15] 39.9 µM
not listed: [9] | [10] | [13] | [16] | [17]
inactive: all other assays above

O=C/C(Cl)=C(/Cl)C(=O)O
active: [1] 83.9 µM | [3] 159 µM | [6] 31.9 µM | [8] 43.7 µM | [9] 74.3 µM | [15] 156 µM
not listed: [10] | [12] | [14] | [16] | [18]
inactive: all other assays above

C=CC(F)(C(F)(F)F)C(F)(F)C(F)(F)F (centres undefined)
not listed: [10] | [12] | [15] | [16] | [18] | [19]
inactive: all other assays above

CC(C)=CC1C(C(=O)OCc2cccc(Oc3ccccc3)c2)C1(C)C (centres undefined)
active: [15] 12.8 µM
not listed: [9] | [11] | [16]
inactive: all other assays above

CC(O)(CS(=O)(=O)c1ccc(F)cc1)C(=O)Nc1ccc(C#N)c(C(F)(F)F)c1 (centres undefined)
active: [9] 32.3 µM
not listed: [10] | [11] | [13] | [15] | [19]
inactive: all other assays above

CC(=Cc1ccccc1)[N+](=O)[O-]
active: [11] 11.1 µM
not listed: [10] | [12] | [13] | [14] | [16] | [17] | [18]
inactive: all other assays above

CN(C)c1ccc(N=O)cc1
not listed: [9] | [12] | [18]
inactive: all other assays above

CC(=O)C(F)(F)C(F)(F)F
not listed: [10] | [14] | [17] | [18] | [19]
inactive: all other assays above
